Source: PubChem BioAssay AID1697 (The Scripps Research Institute Molecular Screening Center, 2009)
Some of the results follow. Values without a mark were called inactive. Activity calls are given as the source filed them.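 How the source made its calls: active means percent activation above the mean of DMSO-only control wells plus 3 SD of those wells (cut at about 18% in these data); inactive means the rest.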

Target: Neuropeptide Y receptor type 1 (Homo sapiens) (UniProt P25929)
Assay: human Y1 receptor agonism – cell-based, fluorescence, counter-screen for NPY-Y1 potentiator project, confirmation (AID 1697);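 further: cells challenged with isoproterenol plus Ro 20-1724 with no NPY in test wells; Y1 agonism lowers isoproterenol-driven cAMP and reduces probe fluorescence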
Conditions: HEK293 Y1-CNGC, membrane potential fluorescence, agonist mode; at 3.6 µM; stronger effect = higher value

Chain of Neuropeptide Y receptor type 1 (Homo sapiens) (P25929 whole entry, looked up): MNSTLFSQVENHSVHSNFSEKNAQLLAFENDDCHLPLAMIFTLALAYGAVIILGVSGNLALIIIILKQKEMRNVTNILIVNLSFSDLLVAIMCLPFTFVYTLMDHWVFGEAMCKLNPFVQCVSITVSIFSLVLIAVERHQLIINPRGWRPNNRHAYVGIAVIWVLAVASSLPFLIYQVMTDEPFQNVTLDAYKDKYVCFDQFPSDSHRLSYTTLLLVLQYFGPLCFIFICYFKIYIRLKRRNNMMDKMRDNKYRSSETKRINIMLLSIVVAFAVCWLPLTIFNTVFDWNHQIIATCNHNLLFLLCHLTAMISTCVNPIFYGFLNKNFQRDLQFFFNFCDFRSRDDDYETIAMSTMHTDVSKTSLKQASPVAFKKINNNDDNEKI

Compound	activation
CC(=O)c1ccc(NC(=O)C2CC(=O)Nc3nc4ccccc4n32)cc1 (stereo unspecified)	38% (active)
CC1=C/C(=N\OS(=O)(=O)c2ccccc2)C=CC1=O	14.2%
COC(=O)c1ccc(NC(=O)CN(c2ccc(C)cc2)S(=O)(=O)c2c(C)n[nH]c2C)cc1	45.3% (active)
CN1C(=O)c2ccccc2C(C(=O)NCCCN2CCCC2)C1c1c[nH]c2ccccc12 (stereo unspecified)	-3%
O=C(c1cccs1)N1CCN(C(=O)N2CCOCC2)CC1	-8.38%
Cc1cccc(OCC(O)CN2CCN(CCN3C(=O)c4cccc5cccc(c45)C3=O)CC2)c1C (stereo unspecified)	45.1% (active)
O=[N+]([O-])c1cc(Cl)cc(/C=N/NC(=S)Nc2cc(S(=O)(=O)N3CCOCC3)ccc2Cl)c1O	77% (active)
CCn1c2ccccc2c2cc(NC(=O)Nc3ccc([N+](=O)[O-])cc3C)ccc21	11.8%
O=C(Nc1ccc2c(c1)CCC2)c1cccc(S(=O)(=O)Nc2ccccc2Cl)c1	3.19%
N#Cc1ccc(C(=O)Nc2nc(-c3cccs3)c(C(=O)C(F)(F)F)s2)cc1	-33.9%
Cc1ccccc1NCC(=O)N/N=C\c1ccc([N+](=O)[O-])s1	40% (active)
COC(=O)c1sc(-c2ccc(C(C)(C)C)cc2)cc1NC(=O)/C=C/C(=O)O	26.9% (active)
CSc1nc(-c2ccco2)nn1C(=O)c1ccccc1Cl	28.5% (active)
COCCn1nnnc1C(c1ccccc1Cl)N1CCN(c2ccccc2OC)CC1 (stereo unspecified)	-0.37%
O=C1/C(=C/c2coc3ccc(O)cc3c2=O)SC(=S)N1c1ccccc1	16.8%
O=C(Nc1ccccc1C(F)(F)F)c1cc(-c2ccc(O)cc2)on1	9.5%
